According to the supplement of paper PMC10849652:
The full data set covers some 7,900 targets. This sample favours those with a hit. About 0.6% of all pairs of compound and target were hits. A number with no mark means an inactive call.

How the values were obtained:
Experiment in all cases: log2 fold change, soluble protein after heating vs DMSO (PISA); higher = thermal stabilisation; K562 cells, 10 uM, 30 min; active = over 0.2 and 3.5 SD of the protein, either way, in both replicates (recomputed)
bafetinib = compound: Cc1ccc(NC(=O)c2ccc(CN3CC[C@H](N(C)C)C3)c(C(F)(F)F)c2)cc1Nc1nccc(-c2cncnc2)n1 [bafetinib]
Outline: (§1)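 Soluble protein was quantified by TMTpro 16plex LC-MS/MS after channel sums were equalised. It was obtained as the supernatant after 21,000xg for 90 min from pooled aliquots of K562 cells (2×10^6 cells/mL, 10 μM compound, 30 min) heated for 3 min across 48°C-58°C and extracted in PBS with 0.5% NP-40 at 4°C. Thermal stability values are relative to control samples and come from duplicates. They are given as log2 fold changes.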

nilotinib = compound: Cc1cn(-c2cc(NC(=O)c3ccc(C)c(Nc4nccc(-c5cccnc5)n4)c3)cc(C(F)(F)F)c2)cn1 [nilotinib]
Outline: as §1

[1] = compound: Cc1nc(Nc2n[nH]c3c2CN(C(=O)N[C@H](CN(C)C)c2ccccc2)C3(C)C)c2sccc2n1
Outline: as §1

dasatinib = compound: Cc1nc(Nc2ncc(C(=O)Nc3c(C)cccc3Cl)s2)cc(N2CCN(CCO)CC2)n1 [dasatinib]
Outline: as §1

[2] = compound: Cc1ncc(-c2ccnc(Nc3ccc(S(C)(=O)=O)cc3)n2)n1C(C)C
Outline: as §1

[3] = compound: Cn1cc(-c2ccc3c(c2)CCN3C(=O)Cc2cccc(C(F)(F)F)c2)c2c(N)ncnc21
Outline: as §1

[4] = compound: Cn1cc(-c2ccc3nnc(C(F)(F)c4ccc5ncccc5c4)n3n2)cn1
Outline: as §1

tipifarnib = compound: Cn1cncc1[C@@](N)(c1ccc(Cl)cc1)c1ccc2c(c1)c(-c1cccc(Cl)c1)cc(=O)n2C [tipifarnib]
Outline: as §1

mubritinib = compound: FC(F)(F)c1ccc(/C=C/c2nc(COc3ccc(CCCCn4ccnn4)cc3)co2)cc1 [mubritinib]
Outline: as §1

[5] = compound: NC(=O)Nc1cc(-c2cccc(F)c2)sc1C(=O)N[C@H]1CCCNC1
Outline: as §1

[6] = compound: NC(=O)c1cnc(N[C@@H]2CCCC[C@@H]2N)nc1Nc1cccc(-n2nccn2)c1
Outline: as §1

[7] = compound: NC1(c2ccc(-c3nc4ccn5c(=O)[nH]nc5c4cc3-c3ccccc3)cc2)CCC1
Outline: as §1

entinostat = compound: Nc1ccccc1NC(=O)c1ccc(CNC(=O)OCc2cccnc2)cc1 [entinostat]
Outline: as §1

citarinostat = compound: O=C(CCCCCCNC(=O)c1cnc(N(c2ccccc2)c2ccccc2Cl)nc1)NO [citarinostat]
Outline: as §1

silmitasertib = compound: O=C(O)c1ccc2c(c1)nc(Nc1cccc(Cl)c1)c1ccncc12 [silmitasertib]
Outline: as §1

[8] = compound: c1cc(OCCN2CCCCC2)cc(-c2n[nH]c3ccc(-c4nnc[nH]4)cc23)c1
Outline: as §1

[9] = compound: Cc1cccc(CC(=O)N2CCc3c2ccc(-c2cn(C)c4ncnc(N)c24)c3F)n1
Outline: as §1

[10] = compound: NCC(=O)Nc1ccc(-n2nc(C(F)(F)F)cc2-c2ccc3c(ccc4ccccc43)c2)cc1
Outline: as §1

vorinostat = compound: O=C(CCCCCCC(=O)Nc1ccccc1)NO [vorinostat]
Outline: as §1

[11] = compound: O=C1NC(=O)C(c2cnc3ccccn23)=C1c1cn2c3c(cc(F)cc13)CN(C(=O)N1CCCCC1)CC2
Outline: as §1

Sequence of UniProt O60749 (O60749 whole entry, looked up): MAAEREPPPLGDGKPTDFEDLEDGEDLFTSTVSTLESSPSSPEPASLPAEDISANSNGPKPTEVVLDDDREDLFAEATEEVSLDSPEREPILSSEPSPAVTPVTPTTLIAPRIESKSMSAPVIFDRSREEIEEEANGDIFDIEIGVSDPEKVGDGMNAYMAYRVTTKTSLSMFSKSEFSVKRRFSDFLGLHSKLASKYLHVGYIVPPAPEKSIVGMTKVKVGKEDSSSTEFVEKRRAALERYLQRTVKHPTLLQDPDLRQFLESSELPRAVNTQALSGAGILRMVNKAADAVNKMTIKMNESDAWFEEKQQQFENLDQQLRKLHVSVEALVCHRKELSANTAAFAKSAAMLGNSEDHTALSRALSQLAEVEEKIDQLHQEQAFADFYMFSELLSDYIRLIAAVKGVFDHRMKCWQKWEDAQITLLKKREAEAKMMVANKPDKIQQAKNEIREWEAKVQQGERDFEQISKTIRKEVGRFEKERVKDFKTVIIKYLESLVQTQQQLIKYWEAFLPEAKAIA
Sequence of UniProt Q9NS93 (Q9NS93 whole entry, looked up): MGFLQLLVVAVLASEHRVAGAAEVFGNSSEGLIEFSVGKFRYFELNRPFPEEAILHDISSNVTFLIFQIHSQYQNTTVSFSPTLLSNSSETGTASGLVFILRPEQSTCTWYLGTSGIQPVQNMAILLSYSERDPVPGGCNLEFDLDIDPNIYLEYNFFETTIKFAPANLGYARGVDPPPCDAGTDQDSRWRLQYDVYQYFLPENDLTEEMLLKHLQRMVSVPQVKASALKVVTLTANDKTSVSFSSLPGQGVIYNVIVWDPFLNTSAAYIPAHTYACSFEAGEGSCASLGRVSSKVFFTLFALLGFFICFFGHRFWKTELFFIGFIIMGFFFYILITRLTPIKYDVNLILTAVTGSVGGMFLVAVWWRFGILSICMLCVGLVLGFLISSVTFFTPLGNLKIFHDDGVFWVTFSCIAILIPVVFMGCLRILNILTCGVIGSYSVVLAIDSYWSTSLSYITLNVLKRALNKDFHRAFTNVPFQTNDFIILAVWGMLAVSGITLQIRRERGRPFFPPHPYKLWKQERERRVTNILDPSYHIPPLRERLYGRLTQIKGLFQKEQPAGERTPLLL
Sequence of UniProt P78383 (P78383 whole entry, looked up): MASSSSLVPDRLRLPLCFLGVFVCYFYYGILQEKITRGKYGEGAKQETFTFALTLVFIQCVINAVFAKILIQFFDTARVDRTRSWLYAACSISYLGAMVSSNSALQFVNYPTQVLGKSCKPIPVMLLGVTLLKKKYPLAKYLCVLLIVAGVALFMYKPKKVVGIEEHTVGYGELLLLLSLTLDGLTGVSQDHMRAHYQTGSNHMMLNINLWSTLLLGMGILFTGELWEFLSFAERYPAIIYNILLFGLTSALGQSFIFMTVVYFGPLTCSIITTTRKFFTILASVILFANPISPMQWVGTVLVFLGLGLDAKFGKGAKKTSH
Sequence of UniProt Q9NXE4 (Q9NXE4 whole entry, looked up): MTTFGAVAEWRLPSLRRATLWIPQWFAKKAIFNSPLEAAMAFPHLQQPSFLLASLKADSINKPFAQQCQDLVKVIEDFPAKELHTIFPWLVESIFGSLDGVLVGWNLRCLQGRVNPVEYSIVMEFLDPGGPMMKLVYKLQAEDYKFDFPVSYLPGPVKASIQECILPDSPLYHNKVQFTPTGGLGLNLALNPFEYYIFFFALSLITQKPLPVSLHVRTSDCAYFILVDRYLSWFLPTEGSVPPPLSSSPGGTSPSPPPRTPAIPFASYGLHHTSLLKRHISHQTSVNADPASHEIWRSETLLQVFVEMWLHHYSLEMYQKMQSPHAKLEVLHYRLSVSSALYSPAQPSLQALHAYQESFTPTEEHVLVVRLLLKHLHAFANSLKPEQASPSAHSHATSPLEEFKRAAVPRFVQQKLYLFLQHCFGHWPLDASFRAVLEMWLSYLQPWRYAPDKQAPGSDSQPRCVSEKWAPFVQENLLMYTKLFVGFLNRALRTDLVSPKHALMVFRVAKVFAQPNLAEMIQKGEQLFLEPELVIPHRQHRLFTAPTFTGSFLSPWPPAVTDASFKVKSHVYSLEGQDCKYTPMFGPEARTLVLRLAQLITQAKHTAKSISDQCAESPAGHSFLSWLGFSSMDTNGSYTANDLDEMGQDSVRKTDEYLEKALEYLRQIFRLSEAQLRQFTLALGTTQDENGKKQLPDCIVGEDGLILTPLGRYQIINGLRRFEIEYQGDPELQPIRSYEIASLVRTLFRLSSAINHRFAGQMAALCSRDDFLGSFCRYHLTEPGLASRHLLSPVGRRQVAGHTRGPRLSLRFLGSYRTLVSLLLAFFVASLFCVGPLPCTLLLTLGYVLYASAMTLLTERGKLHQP
Sequence of UniProt P35711 (P35711 whole entry, looked up): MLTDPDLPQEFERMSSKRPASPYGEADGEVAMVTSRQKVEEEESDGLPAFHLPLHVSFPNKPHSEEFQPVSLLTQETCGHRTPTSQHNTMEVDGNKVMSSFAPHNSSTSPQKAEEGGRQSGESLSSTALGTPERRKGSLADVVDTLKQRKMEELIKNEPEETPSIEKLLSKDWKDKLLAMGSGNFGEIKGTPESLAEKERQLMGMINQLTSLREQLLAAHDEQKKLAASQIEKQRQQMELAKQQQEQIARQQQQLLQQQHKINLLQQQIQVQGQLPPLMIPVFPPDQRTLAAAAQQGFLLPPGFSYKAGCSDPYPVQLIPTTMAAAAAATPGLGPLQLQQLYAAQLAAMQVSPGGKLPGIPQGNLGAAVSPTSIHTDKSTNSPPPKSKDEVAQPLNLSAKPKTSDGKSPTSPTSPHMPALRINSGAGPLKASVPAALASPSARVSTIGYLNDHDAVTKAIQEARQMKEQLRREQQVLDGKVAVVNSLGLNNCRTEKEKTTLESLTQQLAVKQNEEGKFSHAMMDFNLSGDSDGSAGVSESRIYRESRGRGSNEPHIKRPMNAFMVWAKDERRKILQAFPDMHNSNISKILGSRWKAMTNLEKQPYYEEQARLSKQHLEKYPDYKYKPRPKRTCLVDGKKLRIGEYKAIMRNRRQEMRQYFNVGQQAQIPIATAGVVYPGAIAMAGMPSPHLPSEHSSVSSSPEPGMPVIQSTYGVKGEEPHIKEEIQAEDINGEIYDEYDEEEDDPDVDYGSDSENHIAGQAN
Sequence of UniProt Q6PCB7 (Q6PCB7 whole entry, looked up): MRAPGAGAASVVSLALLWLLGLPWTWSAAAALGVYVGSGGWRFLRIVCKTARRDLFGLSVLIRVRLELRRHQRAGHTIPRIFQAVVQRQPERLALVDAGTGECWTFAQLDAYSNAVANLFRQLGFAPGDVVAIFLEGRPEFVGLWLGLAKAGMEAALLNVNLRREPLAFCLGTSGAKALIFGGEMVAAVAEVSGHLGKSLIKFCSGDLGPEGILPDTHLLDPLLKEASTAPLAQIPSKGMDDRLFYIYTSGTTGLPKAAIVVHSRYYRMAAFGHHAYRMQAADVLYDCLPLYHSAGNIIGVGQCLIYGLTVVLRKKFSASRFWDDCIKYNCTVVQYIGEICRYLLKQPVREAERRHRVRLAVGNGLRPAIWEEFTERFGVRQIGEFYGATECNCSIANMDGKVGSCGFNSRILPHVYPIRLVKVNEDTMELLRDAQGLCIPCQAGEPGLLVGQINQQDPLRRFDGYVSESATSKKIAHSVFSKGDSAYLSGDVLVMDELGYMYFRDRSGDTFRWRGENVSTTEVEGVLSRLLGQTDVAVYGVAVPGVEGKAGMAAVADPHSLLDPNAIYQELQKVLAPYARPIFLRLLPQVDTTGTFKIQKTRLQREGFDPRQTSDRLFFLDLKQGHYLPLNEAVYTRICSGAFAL
Sequence of UniProt Q96QD8 (Q96QD8 whole entry, looked up): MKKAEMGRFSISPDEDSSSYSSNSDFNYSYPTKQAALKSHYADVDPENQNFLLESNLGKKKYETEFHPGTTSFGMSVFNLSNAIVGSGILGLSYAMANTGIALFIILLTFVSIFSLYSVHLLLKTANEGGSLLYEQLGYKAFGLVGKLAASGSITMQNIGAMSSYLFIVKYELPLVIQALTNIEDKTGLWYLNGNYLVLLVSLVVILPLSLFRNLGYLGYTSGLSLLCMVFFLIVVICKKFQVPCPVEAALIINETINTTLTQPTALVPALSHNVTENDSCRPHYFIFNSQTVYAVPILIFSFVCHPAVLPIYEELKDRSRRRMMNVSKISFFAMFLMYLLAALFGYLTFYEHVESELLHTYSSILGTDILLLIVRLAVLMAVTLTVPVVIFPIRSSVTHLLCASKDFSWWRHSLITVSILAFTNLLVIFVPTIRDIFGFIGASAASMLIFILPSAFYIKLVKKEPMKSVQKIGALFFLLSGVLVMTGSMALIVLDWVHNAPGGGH
Sequence of UniProt O94901 (O94901 whole entry, looked up): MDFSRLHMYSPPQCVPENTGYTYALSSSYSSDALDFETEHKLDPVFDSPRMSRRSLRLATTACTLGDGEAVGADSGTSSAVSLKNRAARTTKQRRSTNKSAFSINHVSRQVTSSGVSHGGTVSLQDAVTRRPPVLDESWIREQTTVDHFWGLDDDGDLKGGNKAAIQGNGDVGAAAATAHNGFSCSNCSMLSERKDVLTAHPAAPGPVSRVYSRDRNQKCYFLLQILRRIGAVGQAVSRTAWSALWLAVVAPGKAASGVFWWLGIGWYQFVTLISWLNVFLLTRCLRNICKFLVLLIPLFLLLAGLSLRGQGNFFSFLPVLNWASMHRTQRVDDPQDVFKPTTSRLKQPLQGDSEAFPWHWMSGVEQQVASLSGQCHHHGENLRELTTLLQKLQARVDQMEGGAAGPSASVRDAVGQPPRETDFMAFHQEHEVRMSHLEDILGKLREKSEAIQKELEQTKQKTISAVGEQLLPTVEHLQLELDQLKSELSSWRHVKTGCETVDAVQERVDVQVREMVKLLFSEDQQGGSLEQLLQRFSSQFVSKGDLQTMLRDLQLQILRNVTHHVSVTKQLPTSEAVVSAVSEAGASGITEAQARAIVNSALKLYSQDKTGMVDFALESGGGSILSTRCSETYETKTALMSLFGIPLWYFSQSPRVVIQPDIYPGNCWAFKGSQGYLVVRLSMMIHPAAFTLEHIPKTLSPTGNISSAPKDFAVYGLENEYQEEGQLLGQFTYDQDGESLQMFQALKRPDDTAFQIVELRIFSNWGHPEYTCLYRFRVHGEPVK

Target	log2 fold change (bafetinib)	log2 fold change (nilotinib)	log2 fold change [1]	log2 fold change (dasatinib)	log2 fold change [2]	log2 fold change [3]	log2 fold change [4]	log2 fold change (tipifarnib)	log2 fold change (mubritinib)	log2 fold change [5]	log2 fold change [6]	log2 fold change [7]	log2 fold change (entinostat)	log2 fold change (citarinostat)	log2 fold change (silmitasertib)	log2 fold change [8]	log2 fold change [9]	log2 fold change [10]	log2 fold change (vorinostat)	log2 fold change [11]
TM7SF3 (UniProt Q9NS93)	-0.147	-0.004	0.005	0.005	-0.029	-0.034	0.034	0.019	0.147	0.091	0.048	-0.359 (active)	0.076	0.179	0.066	0.084	–	–	–	–
SUN1 isoform 9 (UniProt O94901)	–	-0.014	-0.115	0.007	-0.018	-0.141	-0.055	0.039	-0.021	-0.035	-0.073	-0.028	0.18	-0.115	-0.009	0.075	-0.036	0.102	0.06	-0.226
SOX5 (UniProt P35711)	-0.06	-0.437 (active)	-0.011	–	0.211	0.042	-0.039	0.027	0.064	0.035	-0.064	-0.015	-0.129	–	0.018	–	–	0.03	–	–
SMPD4 isoform 2 (UniProt Q9NXE4)	-0.026	–	–	-0.285	–	0.09	–	-0.111	0.108	–	-0.1	0.014	–	–	-0.058	–	0.151	-0.03	0.216	–
SLC35B1 isoform 2 (UniProt P78383)	-0.018	-0.065	0.052	0.142	-0.097	-0.13	-0.172	–	0.016	-0.054	–	-0.029	0.041	-0.052	0.261	-0.327	–	-0.057	–	0.138
SLC27A1 (UniProt Q6PCB7)	0.047	-0.087	-0.009	-0.152	0.079	-0.053	0.046	0.094	0.431 (active)	0.026	-0.012	-0.016	-0.013	–	-0.039	–	–	0.038	–	0.014
SLC46A1 (UniProt Q96NT5)	–	–	–	–	–	-0.119	–	–	–	–	-0.143	–	–	-0.061	–	0.01	-0.016	0.137	-0.005	–
SUPT5H isoform 2 (UniProt O00267)	–	–	–	–	–	–	–	–	–	–	–	–	–	–	–	–	–	-0.046	–	–
SNX2 isoform 2 (UniProt O60749)	-0.163	–	–	-0.097	–	0.16	–	-0.155	–	0.043	-0.004	–	0.088	0.065	–	-0.1	–	-0.264	–	-0.183
SSBP4 (UniProt U3KPY3)	–	–	–	–	–	–	–	–	0.046	–	–	-0.014	–	–	0.133	–	–	0.016	–	–
SSB (UniProt E7ERC4)	–	–	–	-0.528	–	–	–	–	-0.063	–	–	-0.168	–	–	0.022	–	-0.025	-0.065	-0.176	–
SLC38A2 (UniProt Q96QD8)	-0.112	-0.037	0.039	0.047	0.029	-0.055	0.029	-0.073	0.017	-0.023	-0.046	-0.037	0.018	0.025	0.054	-0.088	–	-0.12	–	0.014
SYK (UniProt P43405)	0.276	–	–	-0.356	–	0.141	-0.041	0.075	–	–	–	–	–	-0.029	–	-0.123	–	-0.029	–	0.075
